From PubChem BioAssay (NCATS)
Results filed as inconclusive are left out. Activity calls are given as the source filed them. Unless noted, calls follow the shape of the dose curve; as a rule, active = well fitted curve in the direction sought with a large enough effect; inconclusive = small, poorly fitted or top-dose-only effect, or another doubt; inactive = no such curve, though single readings can be large; an effect the other way counts as inactive or inconclusive.

How the values were obtained:
[1] = molecular target: Aldehyde dehydrogenase, mitochondrial (Homo sapiens) (UniProt P05091); test: qHTS for Inhibitors of the Aldehyde Dehydrogenase Family (ALDH2) Confirmatory screens (AID 2061303; active = well fitted inhibition curve with a large enough effect; title and protocol of this record describe different tests; also: nearly all actives have a fitted effect of over 45% in size; also: potency is read from the fitted curve at half-maximal effect)
[2] = qHTS for Inhibitors of the Aldehyde Dehydrogenase Family (ALDH1A2, ALDH1A3, ALDH2, ALDH3A1) (AID 2061307); also: nearly all actives have a fitted effect of over 50% in size; as to Potency: test system not described further here; potency is read from the fitted curve at half-maximal effect
[3] = molecular target: Aldehyde dehydrogenase, mitochondrial (Homo sapiens) (UniProt P05091); test: qHTS for Inhibitors of the Aldehyde Dehydrogenase Family (ALDH2) Primary screen (AID 2061308); also: nearly all actives have a fitted effect of over 55% in size; also: potency is read from the fitted curve at half-maximal effect
[4] = molecular target: Retinaldehyde dehydrogenase 3 (Homo sapiens) (UniProt P47895); test: qHTS for Inhibitors of the Aldehyde Dehydrogenase Family (ALDH1A3) Confirmatory screens (AID 2061311); also: nearly all actives have a fitted effect of over 60% in size; also: potency is read from the fitted curve at half-maximal effect
[5] = molecular target: Retinal dehydrogenase 2 (Homo sapiens) (UniProt O94788); test: qHTS for Inhibitors of the Aldehyde Dehydrogenase Family (ALDH1A2) Confirmation screens (AID 2061314); also: nearly all actives have a fitted effect of over 65% in size; also: potency is read from the fitted curve at half-maximal effect
[6] = molecular target: Retinaldehyde dehydrogenase 3 (Homo sapiens) (UniProt P47895); test: qHTS for Inhibitors of the Aldehyde Dehydrogenase Family (ALDH1A3) Primary screen (AID 2061315)
[7] = molecular target: Aldehyde dehydrogenase 1A1 (Homo sapiens) (UniProt P00352); test: qHTS for Inhibitors of the Aldehyde Dehydrogenase Family (ALDH1A1) Confirmatory screens (AID 2061316); also: nearly all actives have a fitted effect of over 65% in size; also: potency is read from the fitted curve at half-maximal effect

Measured: Potency

Cc1cc2c(s1)c1cnn(Cc3c(Cl)ccc(C)c3F)c(=O)c1n2C
inactive: all assays above

Cc1cc(C)nc(NC(=S)N2CCN(c3ccc4ccccc4c3)CC2)c1
active: [1] 11.3 µM | [2] 3.55 µM | [3] 11.2 µM | [4] 7.12 µM | [5] 12.7 µM | [7] 2.83 µM

COc1ccc(C2=Nn3c(nnc3-c3cccc(OC)c3)SC2)cc1
active: [2] 12.7 µM
inactive: all other assays above

O=C(c1cccc(Cl)c1F)N1CCN(Cc2cccc(Nc3nccs3)n2)CC1
active: [4] 35.5 µM
inactive: [1] | [2] | [3] | [6]

Cc1cc(N2C(=O)c3ccccc3C2=O)n[nH]1
inactive: all assays above

Cc1ccc2nc3sc(C(=O)NCc4ccco4)cc3cc2c1
active: [1] 12.7 µM | [2] 11.3 µM | [4] 10.1 µM | [5] 7.12 µM | [7] 7.12 µM
inactive: [3] | [6]

COC(=O)c1ccc2c(c1)S(=O)(=O)N=C2Sc1cc(C)ccc1C
active: [5] 14.2 µM
inactive: all other assays above

CC(=O)c1ccc(N2CCN(C(=O)c3ccc4c(c3)CC(=O)N4)CC2)cc1
not listed: [5] | [7]
inactive: all other assays above

CC(C)c1ccccc1-c1ncc(F)c(NC(C)(C)c2ccc(-c3cccnc3)cc2)n1
inactive: all assays above

Oc1ccc(Oc2ccccc2F)c2cccnc12
active: [1] 4.49 µM | [2] 17 µM | [4] 2.01 µM | [5] 2.01 µM | [7] 5.04 µM
inactive: [3]

Cc1noc(C)c1-c1csc(N2CCC(C(N)=O)CC2)n1
inactive: all assays above

COc1ccc(-c2csc(N3CCC(C(N)=O)CC3)n2)cc1
inactive: all assays above

OCc1cccc(-c2noc(-c3ccccc3F)n2)c1
active: [2] 10.7 µM | [4] 5.65 µM
not listed: [6]
inactive: all other assays above

CCOc1cc(CNc2ccc(O)cc2)ccc1OCc1ccc(Cl)cc1
active: [1] 10.1 µM | [2] 11.3 µM | [3] 3.16 µM | [4] 1.01 µM | [5] 0.504 µM | [7] 6.34 µM

Cn1nnnc1Sc1ncnc2scc(-c3cnc(N)nc3)c12
not listed: [5] | [7]
inactive: all other assays above

CCOC(=O)c1ccoc1-c1ccc2ncnc(NCc3ncc[nH]3)c2c1
not listed: [5] | [7]
inactive: all other assays above

O=C1Cc2cc(S(=O)(=O)N3CCN(c4ccc(C(F)(F)F)cc4)CC3)ccc2N1
not listed: [5]
inactive: all other assays above

COc1ccc(C2=Nn3c(nnc3-c3ccccc3C)SC2)cc1
not listed: [5] | [7]
inactive: all other assays above

O=C(Cc1ccc(Cl)c(Cl)c1)Nc1ccc(S(=O)(=O)Nc2cccc(C(=O)O)c2)cc1
not listed: [5]
inactive: all other assays above

O=C(NC1CCCc2c1cnn2-c1ccc(F)cc1F)c1ccc(C(=O)c2ccccc2)cc1 (stereo not drawn)
not listed: [5] | [7]
inactive: all other assays above

N#Cc1c(-c2ccc(F)cc2)no[n+]1[O-]
inactive: [1] | [3] | [4] | [6]
active: [2] 12.7 µM

Oc1cccc2cc(C3CC3)cnc12
inactive: [1] | [3] | [6]
active: [2] 0.634 µM | [4] 31.6 µM

Cc1cccc(C)c1-n1c(SCC(=O)NCCCCCC(=O)O)nnc1-c1cccc([S+](=O)([O-])N2CCCC2)c1
not listed: [5]
inactive: all other assays above
